Experimental data published in PubChem BioAssay (NCI).
Compounds without any hit were thinned out: in the full panel of roughly 83,000, 20% have a hit.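 For each line, cells grew in 96-well plates with the test compound present at a single concentration for 48 hours.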 A number with no mark means an inactive call. Activity calls are given as the source filed them. How the source made its calls: active means growth percent below 10; inactive means the rest.

Columns and labels:
Experiment in all cases: NCI-60 one-dose screen, 48 h (100 = growth as untreated, 0 = no growth, -100 = all killed)
Details in all cases: 10 µM unless noted
NCI-H23 lung = tested on: NCI-H23 lung
NCI-H226 lung = tested on: NCI-H226 lung
NCI-H322M lung = tested on: NCI-H322M lung
HOP-62 NSCLC = tested on: HOP-62 NSCLC
NCI-H460 lung = tested on: NCI-H460 lung
NCI-H522 lung = tested on: NCI-H522 lung
A549/ATCC NSCLC = tested on: A549/ATCC NSCLC
786-0 renal = tested on: 786-0 renal
COLO 205 colon = tested on: COLO 205 colon
DU-145 prostate = tested on: DU-145 prostate
K-562 leukemia = tested on: K-562 leukemia
MALME-3M melanoma = tested on: MALME-3M melanoma
MDA-MB-231 breast = tested on: MDA-MB-231 breast
RXF 393 renal = tested on: RXF 393 renal
SF-268 CNS = tested on: SF-268 CNS
SF-295 CNS = tested on: SF-295 CNS
SF-539 CNS = tested on: SF-539 CNS
UACC-257 melanoma = tested on: UACC-257 melanoma
M14 melanoma = tested on: M14 melanoma

SMILES	growth (NCI-H23 lung)	growth (NCI-H226 lung) [%]	growth (NCI-H322M lung)	growth (HOP-62 NSCLC)	growth (NCI-H460 lung)	growth (NCI-H522 lung)	growth (A549/ATCC NSCLC)	growth (786-0 renal)	growth (COLO 205 colon)	growth (DU-145 prostate)	growth (K-562 leukemia)	growth (MALME-3M melanoma)	growth (MDA-MB-231 breast)	growth (RXF 393 renal)	growth (SF-268 CNS)	growth (SF-295 CNS)	growth (SF-539 CNS)	growth (UACC-257 melanoma) [%]	growth (M14 melanoma)
O=C(Nc1cccc(N=Cc2c(O)ccc3ccccc23)c1)c1ccccc1	95.8%	94.1	95%	86.9%	111%	76.8%	94.7%	93.4%	105%	98.2%	97.3%	102%	94.1%	90.4%	89.1%	95.2%	90.5%	91.6	91.1%
COc1ccc(N=C2CSc3nnc(-c4cc(F)c(Cl)cc4Cl)n3N2)cc1	-22.1% (active)	27.9	6.08% (active)	-33.7% (active)	-63.2% (active)	-27.7% (active)	-21.1% (active)	-44.5% (active)	-21.1% (active)	-48.9% (active)	-58.4% (active)	-45.1% (active)	-4.51% (active)	-52.7% (active)	7.12% (active)	-16.2% (active)	-67.3% (active)	38.5	-44.7% (active)
NC(=O)N/N=C\c1ccc([N+](=O)[O-])o1	99.6%	101	117%	96.7%	105%	95.8%	97.1%	107%	117%	105%	101%	73%	122%	123%	102%	97.7%	102%	91.9	112%
Cn1c(-c2ccccc2)cc(=O)n1-c1ccccc1	96%	102	103%	108%	117%	107%	102%	107%	121%	120%	110%	113%	100%	115%	112%	122%	101%	97.4	110%
